Bioassay records: PubChem BioAssay, several laboratories
SKN-1 block: inhibitors of C. elegans SKN-1; AID 624304; hit rate 0.49% among 360,000; C. elegans VP596 Pgst-4::GFP/RFP ratio, acrylamide-induced, 24 h; inhibition, % at 21.8 µM;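 active = interference check ratio from 0.5 to 1.5 plus GFP to RFP signal ratio inhibition reaching or exceeding a fixed threshold, cut at about 30% in these data, passing the limit was not always enough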
Vif inh: HIV Vif inhibition; inhibition, % at 7.49 µM; HEK293T cells, Vif self-association by quenched fluorescence, imaging, 24 h; AID 602346; hit rate 0.35% among 340,000; in the data active = inhibition above about 50%, passing the limit was not always enough; inconclusive = no clear call, values can overlap the other calls; inactive = below about 31%
NadD block: NadD (S. aureus) enzyme inhibition; inhibition, % at 20 µM; purified NadD enzyme, colorimetric absorbance read-out; AID 602399; hit rate 0.78% among 360,000; in the data active = inhibition above about 26%
NR3A LBD binder: modulators (binders) of human NR3A ligand-binding domain; NR3A LBD differential scanning fluorimetry, Tm shift; 0% = protein alone, 100% = glycine-bound protein; Tm shift relative to glycine control, % at 25 µM; hit rate 2.5% among 340,000; AID 1259313;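 active = melting temperature shift of at least 10% of the positive control shift, at one fixed dose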
SMARCA2 act: SMARCA2 function activation, primary screen. hit rate 1% among 370,000. activation, % at 9.1 µM. MG213 cells, MMTV-luciferase reporter, dexamethasone, overnight; in the data active = activation above about 7.8%;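 also: 0% = vehicle wells and 100% = reference activator wells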
esBAF inh: SWI/SNF esBAF complex inhibition. reporter increase, % at 12.5 µM. mouse ES cells, Bmi1-luciferase knock-in reporter, 24 h; 100% = twice the neutral-well signal. AID 602393. hit rate 2% among 350,000; in the data active = activation above about 40%; inconclusive = no clear call, values can overlap the other calls;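 also: 0% = median of the plate's neutral control wells and 100% = double that signal; a rise in the Bmi1 reporter signal indicates esBAF inhibition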
SMARCA2 act conf: SMARCA2 activation, confirmation screen; shares compounds with SMARCA2 act; MG213 cells, MMTV-luciferase with dexamethasone, luminescence, overnight; MG213 cells expressing E1A, Rb sequestered; DMSO wells 0%, reference activator 100%; activation, % at 9.1 µM; hit rate 30% among 3,500; AID 652260;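 active = activation above its plate's cutoff, the mean activation of tested wells plus 3 SD, cut at about 7.9% in these data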
GAL4-VP16 Luc: GAL4-VP16 reporter activation counter-screen; hit rate 41% among 3,500; shares compounds with SMARCA2 act; AID 686939; activation, % at 9.1 µM; HEK293 GAL4-VP16 pG5luc reporter, luciferase luminescence; scaled: DMSO wells 0%, SAHA wells 100%;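 active = activation above the solvent-only control well mean plus 3 SD, averaged across control plates, cut at about 5.2% in these data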
* marks the source's active call; other numbers are inactive results; ? = inconclusive; . = not tested or not shown. In the library only some 5.2% were active in any assay of this set; here they are far more common.

SMILES	SKN-1 block	Vif inh	NadD block	NR3A LBD binder	SMARCA2 act	esBAF inh	SMARCA2 act conf	GAL4-VP16 Luc
COc1ccc(S(=O)(=O)Nc2ccc3c(c2)C(=O)N([C@H](C)CO)C[C@@H](C)[C@@H](CN(C)C(=O)C2CCCCC2)OCCCC[C@H](C)O3)cc1	.	.	.	.	.	7.1	.	.
CCCCN1C[C@@H](COCc2ccccc2)Oc2cc(F)ccc2S1(=O)=O	.	.	.	.	-0.7	.	.	.
Cc1noc(C)c1S(=O)(=O)Nc1ccc2c(c1)CC(=O)N([C@H](C)CO)C[C@H](C)[C@@H](CN(C)S(=O)(=O)c1c(C)noc1C)O2	.	.	.	.	.	2.6	.	.
C[C@@H]1CN([C@@H](C)CO)C(=O)c2cc(C#Cc3cccnc3)cnc2O[C@H]1CN(C)C	.	.	.	.	.	8.4	.	.
COCC(C)NC(=O)c1cc2cccc([N+](=O)[O-])c2[nH]1 (centres undefined)	4.1	8.0	-3.6	-0.4	-1.0	.	.	.
Fc1cccc(Cl)c1CSc1nnc2ccccn12	2.1	-2.8	-2.6	-2.0	8.6*	.	7.5	3.1
N=C1C(c2nc3ccccc3[nH]2)=C(O)CN1c1ccccc1	6.9	-2.2	1.5	2.6	8.2*	62.7*	9.0*	7.4*
Cc1cc(C(=O)OCC(=O)c2ccc3c(c2)OCCO3)c(C)o1	8.4	.	-12.2	2.7	8.1*	5.0	7.5	2.4
CCOC(=O)c1c(NC(=O)c2cccs2)sc(CC)c1-c1cccs1	13.1	-0.4	-2.4	2.8	1.2	-8.2	.	.
COc1ccc(NC(=O)c2cc3ccccn3n2)cc1	13.6	1.4	-4.2	-40.3	10.3*	-22.8	4.3	11.6*
COc1ccc(C2Nc3ccccc3C(=O)N2c2ccc(C)cc2)cc1Cn1cc([N+](=O)[O-])cn1 (centres undefined)	-8.3	.	6.6	-1.9	9.8*	39.2	2.4	7.4*
C[C@@H]1CN([C@H](C)CO)C(=O)c2cccc(NC(=O)Nc3ccc(C(F)(F)F)cc3)c2O[C@H]1CN(C)S(=O)(=O)c1ccccc1	.	.	.	.	.	-3.3	.	.
O=C(NC1CCCCCCC1)c1ccc(F)cc1	15.6	4.6	-7.6	2.2	11.6*	-3.7	12.2*	7.5*
CO[C@H]1CN(C)C(=O)c2ccc(NC(=O)NC(C)C)cc2OC[C@@H](C)N(CCC(F)(F)F)C[C@H]1C	.	.	.	.	.	3.2	.	.
CCC(=O)Nc1ccc2c(c1)OC[C@@H](C)N(C(=O)c1ccc(F)cc1)C[C@H](C)[C@H](OC)CN(C)C2=O	.	.	.	.	.	0.2	.	.
Cc1ccc(OCCCCCCN2CCNCC2)c(Br)c1	9.5	24.5	-13.4	-0.5	11.1*	.	2.3	9.7*
COc1ccc(/C=N/N=C2/NC(=O)C(c3ccccc3)(c3ccccc3)S2)cc1	7.0	-2.5	10.4	-0.1	8.3*	-4.1	-1.2	0.1
COc1ccc(C2NC(=O)NC(C)=C2C(=O)OCc2ccccc2)cc1 (centres undefined)	0.5	-8.5	-0.5	-1.5	13.6*	-3.0	4.3	0.6
CCCC#Cc1ccc2c(c1)O[C@H](CN(C)C(=O)NC(C)C)[C@@H](C)CN([C@@H](C)CO)S2(=O)=O	.	.	.	.	.	3.8	.	.
C/C(=N\NC(=O)c1ccccc1OCc1ccc(F)cc1)c1ccccn1	19.4	-4.7	2.1	2.5	17.3*	-0.4	-15.1	7.6*
C[C@@H]1CCCCO[C@@H](CN(C)C(=O)c2ccncc2)[C@H](C)CN([C@@H](C)CO)C(=O)c2cc(NS(=O)(=O)c3ccc(F)cc3)ccc2O1	.	.	.	.	.	9.9	.	.
C[C@H](CO)N1C[C@H](C)[C@H](CN(C)Cc2ccc3c(c2)OCO3)Oc2c(NS(=O)(=O)c3ccc(Cl)cc3)cccc2C1=O	.	.	.	.	.	2.8	.	.
CO[C@@H]1CN(C)C(=O)c2ccc(NC(=O)Nc3cccc(Cl)c3)cc2OC[C@H](C)N(C(=O)Nc2c(C)noc2C)C[C@@H]1C	.	.	.	.	.	0.1	.	.
CNC[C@H]1Oc2c(NS(=O)(=O)c3cn(C)cn3)cccc2C(=O)N([C@H](C)CO)C[C@H]1C	.	.	.	.	.	-3.8	.	.
O=C(COC(=O)/C=C/c1ccc(Cl)cc1Cl)NCC1CCCO1 (centres undefined)	-19.0	-4.4	-1.0	-0.2	8.7*	1.1	1.8	-0.2
